PubChem BioAssay (Tox21)
Records with an inconclusive call do not appear. Where a structure was tested more than once in an assay, its records may differ in their call. Activity calls are given as the source filed them. Calls follow the shape of the dose curve; as a rule, active = well fitted cell-killing curve with a large enough effect in the repeat runs; inconclusive = weak or mixed curves, or effect the other way; inactive = no such curve, though single readings can be large or run the other way.

Test: qHTS assay to identify small molecule antagonists of the sonic hedgehog signaling (Shh) pathway - cell viability counter screen (AID 1259367); also: nearly all actives have a fitted effect of over 55% in size
Settings: NIH/3T3 Gli1-Luc viability, CellTiter-Fluor, 24 h; series mostly up to 42.5 µM; viability change, negative = cytotoxic: at the top concentration
Source text: National Center for Advancing Translational Sciences [NCATS]
NIH Chemical Genomics Center [NCGC]
U.S. Environmental Protection Agency [EPA]
National Institutes of Environmental Health Sciences [NIEHS]
National Toxicology Program [NTP]
U.S. Food and Drug Administration [FDA]
The sonic hedgehog (Shh) pathway is essential for normal embryonic development. Dysregulation of the Shh pathway can cause severe developmental defects in organs. Therefore chemicals that interfere with the pathway are potential developmental toxicants. A cell line designated 3T3Gli1-Luc (DMB/OARSA/CFSAN/FDA, Laurel, MD), a NIH/3T3 derived clone containing stably integrated Gli1-Luc reporter is used to detect chemical interference of the Shh pathway, by changes in the expression of the firefly Luc gene under the control of the Gli1 transcriptional response element. This cell line was used to screen Tox21 libraries for identifying and prioritizing the potential developmental toxicants that interfere Shh pathway. Conditioned medium-stimulated mode was used to screen for chemicals inhibiting Shh signaling. The cytotoxicity of the compounds was tested in parallel by measuring the cell viability using CellTiter-Fluor assay system (Promega, Madison, WI) in the same wells.
Tox21 Assay Protocol Summary:
3T3 Gli1-Luc cells were dispensed at 2,000 per well in 5uL of culture medium into white solid bottom 1536-well plates (Greiner Bio-One, Monroe, NC) using a Multidrop Combi (Thermo Scientific, Waltham, MA) dispenser. The assay plates were incubated at 37 C and 5% CO2 for 4hr, and then 23nL of compounds dissolved in DMSO and positive control were transferred using a Pintool station (Wako, San Diego, CA). The compound transfer was followed by the addition of 1ul conditioned medium or assay buffer using two separate tips of Flying Reagent Dispenser (FRD, Aurora Discovery, San Diego, CA). The assay plates were incubated at 37C and 5% CO2 for 24hr. For viability read, after 23hr of compound treatment, 1uL of CellTiter-Fluor reagent (Promega Corporation, Madison, WI) was added to each well of the assay plates using Flying Reagent Dispenser (FRD, Aurora Discovery, San Diego, CA) and incubated the assay plates at 37C for 1hr. The fluorescence signal was quantified using a ViewLux plate reader (Perkin Elmer, Shelton, CT).
% is scaled to controls: 0 for no effect and ±100 for the full control effect; potency is read from the fitted curve at half-maximal effect.

Structure (SMILES)	Potency	viability change, negative = cytotoxic
Cc1[nH]nc2c1N=C(c1ccccc1Cl)c1cc([N+](=O)[O-])ccc1N2	8.63 µM (active)	–
CC(C)(C)CC(C)(C)c1ccc(OCCOCC[N+](C)(C)Cc2ccccc2)cc1	61.1 µM (active) and inactive	–
O=C(c1ccc(F)cc1)C1CCN(CCn2c(=O)[nH]c3ccccc3c2=O)CC1	–	-8.64% (inactive)
CS(=O)(=O)CCNCc1ccc(-c2ccc3ncnc(Nc4ccc(OCc5cccc(F)c5)c(Cl)c4)c3c2)o1	–	-28.3% (inactive)
OCCN1CCN(CC/C=C2/c3ccccc3Sc3ccc(C(F)(F)F)cc32)CC1	–	-17.3% (inactive)
Cc1ccc(O)c2ncccc12	1.33 µM (active)	–
O=C(Nc1ccc(Oc2ccc(Cl)cc2)c(Cl)c1)c1cc(I)cc(I)c1O	–	-13.5% (inactive)
CC(C)(C)NC(=O)[C@@H]1C[C@@H]2CCCC[C@@H]2CN1C[C@@H](O)[C@H](Cc1ccccc1)NC(=O)[C@H](CC(N)=O)NC(=O)c1ccc2ccccc2n1	13.9 µM (active)	–
CSc1ccc(/C=C2/C(C)=C(CC(=O)O)c3cc(F)ccc32)cc1	–	-15% (inactive)
CC(C)n1nc(-c2cc3cc(O)ccc3[nH]2)c2c(N)ncnc21	0.944 µM (active)	–
O=c1c(-c2ccccc2)c1-c1ccccc1	11.9 µM (active)	–
Clc1ccc2nsnc2c1NC1=NCCN1	–	-0.172% (inactive)
CC(C)(C)C(=O)OCOC(=O)[C@@H]1N2C(=O)[C@@H](NC(=O)[C@H](N)c3ccccc3)[C@H]2SC1(C)C	–	1.4% (inactive)
[Cl][Bi]([Cl])([c]1ccccc1)([c]1ccccc1)[c]1ccccc1	0.136 µM (active)	–
CCCCCCCCCCCCCCCS(=O)(=O)Oc1ccccc1	–	6.67% (inactive)
[Cl][Au]([Cl])[Cl]	4.86 µM (active)	–
CCCCCCCCCCn1cc[n+](CCCCCCCCCC)c1C	30.7 µM (active)	–
N=C1C=CC(=C(c2ccc(N)cc2)c2ccc(N)cc2)C=C1	19.3 µM (active)	–
CCCCCOC(=O)CCCC	–	0.769% [at 92.4 µM] (inactive)
Oc1cc2ccccc2c2ccccc12	6.86 µM (active)	–

Structure (SMILES)	Potency	viability change, negative = cytotoxic
NNc1nc(-c2ccc([N+](=O)[O-])cc2)cs1	48.6 µM (active)	–
Cc1onc(-c2c(Cl)cccc2Cl)c1C(=O)N[C@@H]1C(=O)N2[C@@H]1SC(C)(C)[C@@H]2C(=O)O	–	-1.06% (inactive)
C[C@H]1[C@H]2CC[C@H]3[C@@H]4CC=C5C[C@@H](N(C)C)CC[C@]5(C)[C@H]4CC[C@]23CN1C	–	-1.36% (inactive)
CCCCC(CC)CN=C(N)NC(N)=NCCCCCCN=C(N)NC(N)=NCC(CC)CCCC (stereo not given)	21.1 µM (active)	–
Clc1ccc2n[nH]nc2c1	–	1.89% [at 92.4 µM] (inactive)
CCCCCCCCOc1ccccc1C(=O)Nc1ccc(C(=O)OCC[N+](C)(CC)CC)cc1	–	9.93% (inactive)
CCCCCCCCCOC(=O)c1ccc(O)cc1	–	1.92% [at 92.4 µM] (inactive)
CC1=C(/C=C/C(C)=C/C=C/C(C)=C/C=O)C(C)(C)CCC1	60.8 µM (active)	–
Clc1ccccc1C(c1ccccc1)(c1ccccc1)n1ccnc1	13.7 µM (active)	–
CCCCCCCCCCC=O	–	7.25% [at 92.4 µM] (inactive)
N#CSc1ccc(N)c([N+](=O)[O-])c1	30.8 µM (active)	–
C[C@]12CCC(=O)C=C1CC[C@@H]1[C@@H]2[C@@H](O)C[C@@]2(C)[C@H]1CC[C@]2(O)C(=O)COC(=O)CCC(=O)O	–	-5.41% (inactive)
CCCCN(CCCC)c1ccc(C(=O)c2ccccc2C(=O)O)c(O)c1	–	-18.1% [at 92.4 µM] (inactive)
CCOC(=O)O[C@]1(C(=O)OCCl)CC[C@H]2[C@@H]3CCC4=CC(=O)C=C[C@]4(C)[C@H]3[C@@H](O)C[C@@]21C	–	-5.28% (inactive)
O=C(NOCC1CC1)c1ccc(F)c(F)c1Nc1ccc(I)cc1Cl	–	-19% (inactive)
Oc1cccc(-c2c3nc(c(-c4cccc(O)c4)c4ccc([nH]4)c(-c4cccc(O)c4)c4nc(c(-c5cccc(O)c5)c5ccc2[nH]5)CC4)C=C3)c1	13.3 µM (active)	–
CO[Si](CCCNc1ccccc1)(OC)OC	–	2.83% [at 92.4 µM] (inactive)
COCCCC/C(=N\OCCN)c1ccc(C(F)(F)F)cc1	–	-3.43% (inactive)
CN(C)c1ccc(C2(c3ccc(N(C)C)cc3)OC(=O)c3cc(N(C)C)ccc32)cc1	–	10% [at 92.4 µM] (inactive)
CCc1cc(Cc2cc(CC)cc(C(C)(C)C)c2O)c(O)c(C(C)(C)C)c1	61.1 µM (active)	–
